The results in this text go back to PubChem BioAssay AID540333 (Southern Research Specialized Biocontainment Screening …, 2011).

About 320 (3.2%) of roughly 10,000 compounds were called active. The full list was thinned out, with actives kept by preference. Unmarked numbers belong to inactive results. Rule as the data show it: active = CPE inhibition mostly above about 9.1% (no sharp cut-off); inactive = mostly below about 7.2%.

The assay is described as follows: Dengue virus cytopathic effect inhibitors, cell-based, CPE readout, HTS (AID 540333). The conditions noted are these: Dengue virus CPE inhibition in host cells, at 20 µM; hits give high values. (Damage to the host cells serves as the signal in cytopathic effect assays.)
In the case of `Cc1ccc(NC(=O)C(OC(=O)c2cc(C)oc2C)c2ccccc2)cc1` (stereo unspecified), the CPE inhibition is 18.4% (active).
As to `CC(C)CC(COCc1ccc(Cl)cc1)N1CCN(C(=O)c2ccc(C(F)(F)F)cc2)CCC1=O` (stereo unspecified), the CPE inhibition is 12.7% (active).
For the compound `CC(C)OC(=O)/C(=C/c1ccc(Br)cc1)NC(=O)c1ccco1`, the CPE inhibition result is “inactive”.
Take `O=S(=O)(c1ccc(Cl)cc1)N1CCN(C(=S)Nc2ccc(F)c(Cl)c2)CC1`: the CPE inhibition was 13.6% (active).
As to `Cc1c(N=C2NC(=O)/C(=C/c3ccc(O)cc3)S2)c(=O)n(-c2ccccc2)n1C`, the CPE inhibition is 0.27%.
Consider `O=C(CCC(=O)NCCCc1ccccc1)NCCCc1ccccc1`, for which the CPE inhibition result is “inactive”.
In the case of `COc1ccc(CNC(=O)COC(=O)C2CCC(C(C)(C)C)CC2)cc1` (stereo unspecified), the CPE inhibition was 24.9% (active).
As to `Cc1cc(C)cc(NC(=S)NCc2cccs2)c1`, the CPE inhibition is 1.1%.
With `O=C(CSCc1ccccc1)Nc1ccc(F)c(F)c1`, the CPE inhibition result is “inactive”.
As for `Nc1ccc(-n2nnnc2CN2CCOCC2)cc1`, the CPE inhibition is 0.25%.
`Cc1ccccc1NC(=O)C1CCCN1/C=C/C(=O)C(F)(F)F` (stereo unspecified): the CPE inhibition entry was “inactive”.
With `CC1CCCN(S(=O)(=O)c2ccc(Br)s2)C1` (stereo unspecified), the CPE inhibition is 0.775%.
Regarding `CC[C@@]12C(=O)N(c3cccc(Br)c3)C(=O)N1[C@H](c1cccc(C)c1)[C@@H]1C(=O)N(Cc3ccccc3)C(=O)[C@@H]12`, the CPE inhibition was 12.7% (active).
For the compound `COc1ccc(NCc2ccccc2[N+](=O)[O-])cc1OC`, the CPE inhibition was 1.54%.
On to `Cc1nn(-c2ccccc2)c(N2CCCC2)c1/C=N/NC(=O)c1cc(-c2ccccc2)nc2ccccc12`, for which the CPE inhibition is 2.99%.
In the case of `CC(C)NC(=S)NC(=O)c1ccc(-c2ccccc2)cc1` it was 0.805%.
For the compound `Cc1ccc(S(=O)(=O)Nc2ccc(-c3nnc(SCc4ccccc4Cl)o3)cc2)cc1`, the CPE inhibition is 17.2% (active).
On to `O=C(Cc1ccc(Br)cc1)N1CCN(c2ccccn2)CC1`, for which the CPE inhibition result was “inactive”.
Regarding `COc1ccc(-c2csc3ncnc(Oc4ccc5c(C)cc(=O)oc5c4)c23)cc1`, the CPE inhibition result is “inactive”.
With `O=C(C[n+]1cc(-c2ccccc2)n2c1CCC2)Nc1nc(-c2ccccc2)cs1`, the CPE inhibition was 4.34%.
For `O=C(COC(=O)C12CC3CC(CC(C3)C1)C2)Nc1ccc([N+](=O)[O-])cc1Cl`, the CPE inhibition was 1.98%.
Regarding `CCc1ccc(OCC(=O)N2c3ccccc3CCc3ccccc32)cc1`, the CPE inhibition was 14.2% (active).
Regarding `C[C@]12C(=O)N(c3ccc(C(F)(F)F)cc3)C(=O)N1[C@H]1c3ccccc3OC[C@@H]1[C@H]2c1ccccc1`, the CPE inhibition was 11.2%.
In the case of `Cc1ccc(NC(=O)c2ccc(OC(F)F)cc2)cc1S(=O)(=O)N(C)C`, the CPE inhibition entry is “inactive”.
As to `CC1(C)CC(NC(=O)C(Cl)(Cl)Cl)CC(C)(C)N1`, the CPE inhibition entry was “inactive”.
In the case of `C=CC[C@]12CCc3sccc3C1N(c1ccc(C(=O)OCC)cc1)C2=O` (stereo partly specified) it was 19.9% (active); in that of `CCN1CCN(C(=S)NC(C)c2ccccc2)CC1` (stereo unspecified), “inactive”; in that of `CCO[C@@H]1OC(C(=O)O)=C[C@H](c2cn(C(C)=O)c3ccccc23)[C@H]1CCCO`, “inactive”.
Take `Cc1ccc(OCC(=O)Nc2cc(S(=O)(=O)N3CCCCC3)ccc2C)c([N+](=O)[O-])n1`: the CPE inhibition was 3.06%.
`CC(C)N(C(=O)COC(=O)CNC(=O)c1ccc(Br)cc1)c1ccccc1`: the CPE inhibition entry was “inactive”.
Take `S=C(Nc1ccc(Oc2ccccc2)cc1)NC1CCCC1`: the CPE inhibition is 0.255%.
As for `CC12CCC(C(=O)N3CCCc4ccccc43)(OC1=O)C2(C)C` (stereo unspecified), the CPE inhibition is 0.12%.
In the case of `Cc1nnc(SCC(=O)NC(C)(C)C)n1C1CCCCC1` it was “inactive”; in that of `O=[N+]([O-])c1cccc(C(=S)N2CCN(c3ccccc3)CC2)c1`, 0.055%.
`O=C(Nc1ccc(Cl)cc1)c1cccc(N2C(=O)C3C4CCC(C4)C3C2=O)c1` (stereo unspecified): the CPE inhibition is 2.71%.
Take `O=C1NC(=O)C(CC(=O)N(Cc2cccs2)C2(C(=O)NC3CCCC3)CCCCC2)N1` (stereo unspecified): the CPE inhibition is 0.025%.
In the case of `N#Cc1ccsc1NC(=O)CN(Cc1ccccc1)Cc1ccccc1` it was 9.87% (active); in that of `COC(=O)[C@@]1(Cc2ccc(F)cc2)[C@H]2c3cc(C(=O)N(C)C)n(C[C@H](O)CO)c3C[C@H]2CN1C(=O)c1ccccc1`, 0.25%.
In the case of `CCOc1ccccc1NC(=O)C(OC(=O)c1ccccc1NS(=O)(=O)c1cccs1)c1ccccc1` (stereo unspecified) it was 1.08%; in that of `Cc1ccc(-c2csc(NC(CO)c3nc4ccccc4n3CCOCCO)n2)cc1` (stereo unspecified), 0.615%.
In the case of `Cc1ccc2c([N+](=O)[O-])cccc2n1`, the CPE inhibition entry was “inactive”.
`O=C1[C@@H]2[C@@H]3C[C@@H]([C@H]4ON=C(c5ccc(Cl)cc5)[C@@H]34)[C@@H]2C(=O)N1C1CCCCC1`: the CPE inhibition was 10.9%.
The value for `CC(=O)Nc1ccc(NC(=O)COC(=O)C2(c3ccc(Cl)cc3)CCCC2)cc1` was 0.545%; that for `Cc1cc(C)cc(NC(=O)C(c2ccccc2)N2CCCC2)c1` (stereo unspecified) was 0.92%; that for `O=S1(=O)CCC(NC(=S)N2CCCCC2)C1` (stereo unspecified) was “inactive”.
Regarding `CC(C)CCNC(=O)c1onc(CSc2ccccn2)c1C(=O)NCCC(C)C`, the CPE inhibition is 25.9% (active).
On to `Fc1ccc2nc(Nc3nc4cc5c(cc4s3)OCCO5)sc2c1`, for which the CPE inhibition was 9.35% (active).
Regarding `COCCCN(C(=S)Nc1ccc(C)cc1Cl)C(C)c1ccncc1` (stereo unspecified), the CPE inhibition entry was “inactive”.
On to `Cc1[nH][nH]c(=O)c1C`, for which the CPE inhibition was 0.36%.
Consider `CCCCNC(=O)c1onc(CSc2cccc(OC)c2)c1C(=O)NCCCC`, for which the CPE inhibition is 20.1% (active).
In the case of `Cc1ccc(/C=N/n2c(C)cc(C)c(C#N)c2=O)o1` it was 1.26%.
Turning to `COc1ccc(NC(=O)CCC(=O)c2cccs2)cc1S(=O)(=O)Nc1ccc(Cl)cc1`, the CPE inhibition was 0.325%.
The value for `CCOc1ccc(NS(=O)(=O)c2cc(NC(=O)CCS(=O)(=O)c3ccc(C)cc3)ccc2OC)cc1` was 0.21%; that for `Cn1cccc1CC(=O)N/N=C/C=C/c1ccccc1` was 0.02%; that for `Cc1cccc(-n2c(Cc3ccccc3)nnc2SCc2ccc([N+](=O)[O-])cc2)c1` was 14.3% (active).
`COc1ccc(-c2c(-c3cc(OC)cc(OC)c3)n(C)c3ccc(-c4ccc(N(C)C)nc4)cc23)cc1`: the CPE inhibition was 0.63%.
For the compound `O=S(=O)(NC1CCCCC1Nc1ccc(Cl)cc1)c1ccccc1` (stereo unspecified), the CPE inhibition is 12.2% (active).
For `Cc1ccc(S(=O)(=O)Nc2ccc(NC(=O)Nc3ccc(F)cc3F)cc2)cc1`, the CPE inhibition is 10.3%.
In the case of `N#Cc1ccc(COC(=O)CSc2nnc(N)s2)cc1`, the CPE inhibition was 0.615%.
Turning to `Cc1ccc(NC(=O)CSc2ccccc2NC(=O)c2ccccc2Cl)cc1Cl`, the CPE inhibition was 9.34%.
In the case of `O=C(CN1C(=O)/C(=C\C=C\c2ccccc2)SC1=S)Nc1ccc(F)cc1` it was 1.02%.
For `CCOC(=O)[C@H]1[C@H]2COc3ccc(OC)cc3[C@@H]2N2C(=O)c3ccc(F)cc3NC(=O)[C@@]12C`, the CPE inhibition result was “inactive”.
`Cc1ccc(C(=O)NN2C(=O)C3C4c5ccccc5C(c5ccccc54)C3C2=O)cc1` (stereo unspecified): the CPE inhibition was 1.93%.
With `CCOc1ccccc1N(CC(=O)Nc1ccc(S(=O)(=O)N2CCOCC2)cc1)S(=O)(=O)c1ccc(Cl)cc1`, the CPE inhibition was 0.98%.
Turning to `O=C1C(Cc2ccc(F)cc2)SC(=Nc2ccccc2)N1c1ccccc1` (stereo unspecified), the CPE inhibition was 1.01%.
Take `COc1ccc(C(=O)N[C@H](C(=O)OCC(=O)NC(=O)c2cccn2C)C(C)C)cc1`: the CPE inhibition result was “inactive”.
In the case of `COCC(C)NC(=O)c1ccccc1[N+](=O)[O-]` (stereo unspecified) it was 1.6%; in that of `O=C(CCN1C(=O)c2ccccc2C1=O)C1=NN[C@@H]2C(=O)N(c3cccc(F)c3)C(=O)[C@H]12`, 1.32%; in that of `O=C(COC(=O)CNS(=O)(=O)c1cccc(Br)c1)Nc1ccccc1Sc1ccccc1`, “inactive”.
As for `O=C1C2C(c3ccccc3)(C(=O)N1c1ccc(Cl)cc1)C2(c1ccccc1)c1ccccc1` (stereo unspecified), the CPE inhibition is 1.7%.
With `Cc1ccc(CC2SC(=Nc3ccccc3)N(c3ccccc3)C2=O)cc1` (stereo unspecified), the CPE inhibition is 4.75%.
The value for `C=CCN1C(=O)S/C(=C/c2ccc(Sc3nc4ccccc4[nH]3)o2)C1=O` was 12.1% (active); that for `CC(=O)CSc1ccc(C(=O)O)cn1` was 0.685%; that for `O=C(NCc1ccco1)c1ccc(Cl)c(S(=O)(=O)N2CCc3ccccc32)c1` was 1.37%.
As to `COC(=O)Cc1ccc(NC(=S)NCc2ccc(Cl)cc2)cc1`, the CPE inhibition result is “inactive”.
The value for `Cc1ccc(NC2=C(Cl)C(=O)OC2OC(=O)c2ccco2)cc1C` (stereo unspecified) was 14% (active); that for `Cc1ccc(CN2C(=O)C(CC(C)C)Nc3ncnc(N4CCN(c5ccccc5)CC4)c32)cc1` (stereo unspecified) was 37.1% (active).
For `NC(=O)CC(NC(=O)Cc1cccc2ccccc12)c1ccc(NCc2ccccc2)c([N+](=O)[O-])c1` (stereo unspecified), the CPE inhibition is 2.03%.
As to `COc1ccc(-n2c(C)cc(/C=N/Nc3nc(N4CCOCC4)nc(N4CCOCC4)n3)c2C)cc1`, the CPE inhibition entry is “inactive”.
As to `Cc1c(NC(=O)/C(C#N)=C/c2ccc(-c3ccccc3Cl)o2)c(=O)n(-c2ccccc2)n1C`, the CPE inhibition was 3.41%.
In the case of `CCOC(=O)N1CCN(CC(O)COc2ccc(C)cc2C(C)(C)C)CC1` (stereo unspecified) it was 2.44%; in that of `Cc1cc(C)nc(NS(=O)(=O)c2ccc(NC(=O)C3(c4ccccc4)CCCC3)cc2)n1`, “inactive”; in that of `Cc1ccc(/C=C2\SC(=S)N(CCC(=O)NNS(=O)(=O)c3ccc(C)cc3)C2=O)cc1`, 0.18%.
For `CN(C(=O)CSc1nc(N)c2c3c(sc2n1)CSC(C)(C)C3)c1ccccc1`, the CPE inhibition was 9.8%.
As to `COC(=O)[C@H]1[C@H](CCc2ccccc2)NC(=O)N(Cc2ccccc2)[C@@H]1C`, the CPE inhibition result was “inactive”.
As for `COc1cc2c(cc1OC)CN(c1ccc([N+](=O)[O-])cc1C#N)CC2`, the CPE inhibition was 0.37%.
Consider `CC(C)(C)NC(=O)C(c1cccs1)N(CC1CCCO1)C(=O)c1ccc(-c2ccccc2)[nH]1` (stereo unspecified), for which the CPE inhibition is 28.6% (active).
On to `COc1ccccc1OCCOCCOc1ccccc1Cl`, for which the CPE inhibition result was “inactive”.
For `S=C(Nc1ccccc1Cl)N1CCCCC1`, the CPE inhibition result is “inactive”.
In the case of `COc1cccc(-c2ncc3ccccc3c2COC(=O)c2ccc(C(C)(C)C)cc2)c1` it was 15.2% (active); in that of `CCn1cc(CNC(=O)c2cccc([N+](=O)[O-])c2)c(C)n1`, 0.4%.
